Counter-ions that a name gives are not always drawn.
Experiments:
[1] = system: Staphylococcus aureus Sa2 (MRSA, cystic fibrosis isolate); test: growth reduction vs untreated control (OD550); higher = stronger antibacterial activity; settings: 0.1 mM; 24 h
Method: (§1)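 Single-dose screen of the MedChem Express Drug Repurposing Library (0.1 mM, 1% DMSO) against planktonic MRSA S. aureus Sa2 (CF isolate) in TSB in 96-well plates, 37 °C aerobic, 24 h. Assays were run in triplicate and repeated twice.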

[2] = system: Staphylococcus aureus Sa2 (MRSA, cystic fibrosis isolate); test: growth reduction vs untreated control (viable cell count); higher = stronger antibacterial activity; extreme values may be limits of the assay; settings: 0.1 mM; 24 h
Method: as §1

Row | SMILES | growth reduction [1] [%] | growth reduction [2] [%]
1 | CC(=O)OCC(=O)[C@@]1(O)CC[C@H]2[C@@H]3CCC4=CC(=O)C=C[C@]4(C)[C@H]3C(=O)C[C@@]21C [Prednisone acetate] | 97.7 | 100
2 | O=C(c1ccc(F)c(F)c1Nc1ccc(I)cc1F)N1CC(O)([C@@H]2CCCCN2)C1 [Cobimetinib] | 100 | 100
3 | CC(C)(O)c1ccccc1CC[C@@H](SCC1(CC(=O)O)CC1)c1cccc(/C=C/c2ccc3ccc(Cl)cc3n2)c1 [Montelukast (sodium)] | 100 | 100
4 | O=C(O)CCCc1cc2cc(Cl)ccc2n1S(=O)(=O)c1ccc2ncsc2c1 [Lanifibranor] | 99.1 | 99
5 | Cc1ccc(-c2cc(C(F)(F)F)nn2-c2ccc(S(N)(=O)=O)cc2)cc1 [Celecoxib] | 95.6 | 90
6 | CC(/C=C/C=C(\C)C(=O)O)=C\C=C\C=C(C)\C=C\C=C(/C)C(=O)O [Transcrocetin meglumine salt] | 100 | 92
7 | CNC(=O)c1cc(Oc2ccc(NC(=O)Nc3ccc(Cl)c(C(F)(F)F)c3)c(F)c2)ccn1 [Regorafenib (monohydrate)] | 100 | 98
8 | COc1cc(C(=O)NS(=O)(=O)c2ccccc2C)ccc1Cc1cn(C)c2ccc(NC(=O)OC3CCCC3)cc12 [Zafirlukast] | – | 100
9 | C=Cc1cc(O)cc2nc(-c3ccc(O)c(F)c3)oc12 [Prinaberel] | – | 100
10 | CCN(CC)CC#CCOC(=O)C(O)(c1ccccc1)C1CCCCC1 (stereo not drawn) [Oxybutynin (chloride)] | – | 91
11 | Cc1c(Cl)c(C)[n+]([O-])c(Cl)c1-c1noc(-c2cc(O)c(O)c([N+](=O)[O-])c2)n1 [Opicapone] | – | 100
12 | CCC[C@H](Oc1cc(C)c(-n2cc(C(F)(F)F)cn2)c(C)c1)c1ccc(C(=O)NCCC(=O)O)cc1 | – | 100
13 | CCCCCCCCCCCCN1CCCCCC1=O [Laurocapram] | – | 100
14 | CSc1ccc(C(=O)/C=C/c2cc(C)c(OC(C)(C)C(=O)O)c(C)c2)cc1 [Elafibranor] | – | 95
15 | CCOC(=O)C1=C(C)NC(C)=C(C(=O)OC)C1c1cccc(Cl)c1Cl (stereo not drawn) [Felodipine] | – | 100
16 | CC(C)COc1ccc(CNC(=O)N(Cc2ccc(F)cc2)C2CCN(C)CC2)cc1 [Pimavanserin] | – | 100
17 | CN[C@H]1CN(c2ccc3c(=O)c(C(=O)O)cn(-c4nccs4)c3n2)C[C@@H]1OC [Voreloxin (Hydrochloride)] | – | 100
18 | O=C(Nc1ccc(F)cc1)c1cnc(SCc2cc(OC(F)(F)F)ccc2B(O)O)nc1 | – | 100
19 | CCOc1cc(CC(=O)N[C@@H](CC(C)C)c2ccccc2N2CCCCC2)ccc1C(=O)O [Repaglinide] | – | 100
20 | O=C(O)c1cc(F)c2nc(N3[C@@H]4CC[C@H]3C[C@@H](OCc3c(-c5ccccc5OC(F)(F)F)noc3C3CC3)C4)sc2c1 [Tropifexor] | – | 100
21 | COc1cc(/C=C/c2ccc(O)cc2)cc(OC)c1 [Pterostilbene] | – | 100
22 | CNC(=O)c1ccc(Nc2ncc(C(F)(F)F)c(NCc3nccnc3N(C)S(C)(=O)=O)n2)cc1 [Defactinib] | – | 95
23 | O=C(Nc1ncc(SCCN2CCCC2)s1)[C@]1(c2ccc(S(=O)(=O)C3CC3)cc2)C[C@H]1C1CCCCC1 [Globalagliatin] | – | 100

Row | SMILES | growth reduction [1] [%] | growth reduction [2] [%]
24 | CC1(C)CCC2=C(O1)c1ccccc1C(=O)C2=O [β-Lapachone] | – | 100
25 | CC[C@@]1(O)C[C@H](O[C@H]2C[C@H](N(C)C)[C@H](O[C@H]3C[C@H](O)[C@H](O[C@H]4CCC(=O)[C@H](C)O4)[C@H](C)O3)[C@H](C)O2)c2c(cc3c(c2O)C(=O)c2c(O)cccc2C3=O)[C@H]1C(=O)OC [Aclacinomycin A hydrochloride] | – | 100
26 | COc1cccc2c1c(O)c(C(=O)N(C)c1ccc(C(F)(F)F)cc1)c(=O)n2C [Tasquinimod] | – | 98
27 | CN(C)C(=O)/C=C/CNCCOc1ccc(/C(=C(/CC(F)(F)F)c2ccccc2)c2ccc3[nH]nc(F)c3c2)cn1 | – | 100
28 | O=C(O)C[C@H]1CCc2c1[nH]c1ccc(OCc3ccc(C4CCCC4)c(C(F)(F)F)c3)cc21 [Etrasimod] | – | 100
29 | CNCc1ccc(C)c(NC(=O)c2ccc(Nc3nc(-c4ccccc4)c4ccccc4n3)cc2)c1 | – | 100
30 | COc1cccc(OC)c1-c1cc(C(=O)NC2(C(=O)O)C3CC4CC(C3)CC2C4)nn1-c1ccnc2cc(Cl)ccc12 (stereo not drawn) [Meclinertant] | – | 100
31 | COc1cc(C)c2c(Oc3cccc(C(F)(F)F)c3)c(OC)cc(NC(C)CCCN)c2n1 (stereo not drawn) [Tafenoquine (Succinate)] | – | 100
32 | C[C@@H](O[C@H]1OCCN(Cc2n[nH]c(=O)[nH]2)[C@H]1c1ccc(F)cc1)c1cc(C(F)(F)F)cc(C(F)(F)F)c1 [Aprepitant] | – | 100
33 | CC1(C)CC[C@]2(C(=O)O)CC[C@]3(C)[C@H](C(=O)C=C4[C@@]5(C)C=C(C#N)C(=O)C(C)(C)[C@@H]5CC[C@]43C)[C@@H]2C1 [Bardoxolone] | – | 100
34 | O=C1NCCN1CCN1CCC(c2cn(-c3ccc(F)cc3)c3ccc(Cl)cc23)CC1 [Sertindole] | – | 97
35 | CC1(C)CCC(C)(C)c2cc(NC(=O)c3ccc(C(=O)O)cc3)ccc21 [Tamibarotene] | – | 100
36 | CC1(C)CC=C(c2nc(C3CC(C)(C)OC(C)(C)C3)ccc2NC(=O)c2nc(C#N)c[nH]2)CC1 [Edicotinib] | – | 100
37 | CCc1cc(F)c2nc(N3CCC(NC4CCOCC4)CC3)c(-c3nc(C)no3)c(C)c2c1 | – | 93
38 | COCc1c(C(C)C)nc(C(C)C)c(/C=C/[C@@H](O)C[C@@H](O)CC(=O)O)c1-c1ccc(F)cc1 [Cerivastatin (sodium)] | – | 99
39 | CCCCCOc1ccccc1/C(=C\SC)n1ccnc1 [Neticonazole] | – | 100
40 | COc1cc2ncnc(Nc3ccc(F)c(Cl)c3)c2cc1NC(=O)/C=C/CN1CCCCC1 [Dacomitinib] | – | 100
41 | CC1=CC(=O)c2ccccc2C1=O [Menadione] | – | 100
42 | CC(C)=CCC/C(C)=C/CC/C(C)=C/CSc1ccccc1C(=O)O [Salirasib] | – | 100
43 | COc1cccc(Nc2ncnn3ccc(CN4CC[C@@H](N)[C@H](O)C4)c23)c1 | – | 94
44 | CCCCCOc1ccccc1/C(=C\SC)n1ccnc1 [Neticonazole (hydrochloride)] | – | 100
45 | O=c1oc2ccccc2c(O)c1Cc1c(O)c2ccccc2oc1=O [Dicoumarol] | – | 100
46 | COCCN1CCC(N(Cc2ccc(-c3ccc(C(F)(F)F)cc3)cc2)C(=O)Cn2c(SCc3cccc(F)c3F)cc(=O)c3ccccc32)CC1 [Rilapladib] | – | 100
